The source of these data is PubChem BioAssay (Tox21).

Several values for one entry are separate records, joined by “and”; a condition that tells them apart may be missing. Identical values can stand only once. Records with an inconclusive call do not appear. Activity calls are given as the source filed them. Unless noted, calls follow the shape of the dose curve; as a rule, active = well fitted curve in the direction sought with a large enough effect in the repeat runs; inconclusive = weak or mixed curves; inactive = no such curve, though single readings can be large; an effect the other way counts as inactive or inconclusive.

Assay [1] deals with Peroxisome proliferator-activated receptor delta (Homo sapiens) (UniProt Q03181). Kind of assay: qHTS assay to identify small molecule agonists of the peroxisome proliferator-activated receptor delta (PPARd) signaling pathway (AID 743212; calls by dose curve). In short, it runs like this: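 HEK293H UAS-bla reporter cells, human PPARd system; compounds delivered in DMSO after 5 h plating, then at 37 C. Beta-lactamase FRET read, 2 h RT substrate step.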

The nature of assay [2]: qHTS assay to identify small molecule antagonists of the peroxisome proliferator-activated receptor delta (PPARd) signaling pathway - cell viability counter screen (AID 743213). Also: nearly all actives have a fitted effect of over 50% in size. Also: potency is read from the fitted curve at half-maximal effect. In short, it runs like this:
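CellTiter-Glo was added to PPARd-bla HEK293H wells following 17 h compound treatment in the presence of 300 nM L165041. Luminescence was recorded after 30 min at room temperature.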
Background: Quantitative high-throughput screening tests each substance at several concentrations.

The target in assay [3] is Peroxisome proliferator-activated receptor delta (Homo sapiens) (UniProt Q03181). Kind of assay: qHTS assay to identify small molecule antagonists of the peroxisome proliferator-activated receptor delta (PPARd) signaling pathway (AID 743215; active = well fitted inhibition curve with a large enough effect in the signal ratio in the repeat runs, not every such curve was filed as active; the % refers to the signal ratio;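 also: cells stimulated with agonist L165041 at 300 nM final during compound exposure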; also: potency is read from the fitted curve at half-maximal effect). In short, it runs like this: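 Antagonist-mode beta-lactamase reporter screen: HEK293H cells with UAS-bla under PPARd control, stimulated by 300 nM L165041 (final) alongside test compound for 17 h at 37 C, then FRET fluorescence after 2 h substrate incubation.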

The target in assay [4] is Bile acid receptor (Homo sapiens) (UniProt Q96RI1). The assay is described as follows: qHTS assay to identify small molecule antagonists of the farnesoid-X-receptor (FXR) signaling pathway (AID 743217; active = well fitted inhibition curve with a large enough effect in the signal ratio in the repeat runs, not every such curve was filed as active; the % refers to the signal ratio). In short, it runs like this:
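Beta-lactamase reporter under UAS control in HEK 293T cells; compound exposure 16 h at 37 °C in the presence of chenodeoxycholic acid (50 uM final); signal from B/G FRET substrate after 2 h at room temperature.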

Assay [5] in a line: qHTS assay to identify small molecule agonists of the farnesoid-X-receptor (FXR) signaling pathway - cell viability counter screen (AID 743218). Also: nearly all actives have a fitted effect of over 45% in size. Also: potency is read from the fitted curve at half-maximal effect. In short, it runs like this:
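In GeneBLAzer FXR-UAS-bla HEK 293T cells, compounds act for 16 h at 37 C. Cell viability is then scored in the reporter wells by CellTiter-Glo, 30 min at RT, luminescence.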

Assay [6] addresses Bile acid receptor (Homo sapiens) (UniProt Q96RI1). Kind of assay: qHTS assay to identify small molecule agonists of the farnesoid-X-receptor (FXR) signaling pathway (AID 743220; active = well fitted activation curve with a large enough effect in the signal ratio in the repeat runs, not every such curve was filed as active; the % refers to the signal ratio). In short, it runs like this: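 Beta-lactamase reporter under UAS control in GeneBLAzer FXR HEK 293T cells (5000/well) measured with LiveBLAzer FRET substrate after 2 h at room temperature. Compound exposure lasted 16 h at 37C.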

A short description of assay [7]: qHTS assay to identify small molecule antagonists of the farnesoid-X-receptor (FXR) signaling pathway - cell viability counter screen (AID 743221; active = well fitted cell-killing curve with a large enough effect in the repeat runs, not every such curve was filed as active; also: nearly all actives have a fitted effect of over 50% in size; also: potency is read from the fitted curve at half-maximal effect). In short, it runs like this: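 Cytotoxicity counter screen run in the FXR-bla reporter wells: HEK 293T cells exposed to compound with 50 uM (final) chenodeoxycholic acid for 16 h, 37 C, then viability measured by CellTiter-Glo luminescence after 30 min, room temperature.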

In assay [8] the target is Vitamin D3 receptor (Homo sapiens) (UniProt P11473). Kind of assay: qHTS assay to identify small molecule agonists of the vitamin D receptor (VDR) signaling pathway (AID 743222; calls by dose curve). In short, it runs like this: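 Agonist activity measured in VDR-bla reporter cells. Exposure 16 h, 37C, 5% CO2; detection by B/G FRET substrate, 2 h RT.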
A short description of assay [9]: qHTS assay to identify small molecule agonists of the vitamin D receptor (VDR) signaling pathway - cell viability counter screen (AID 743224). Also: nearly all actives have a fitted effect of over 50% in size. Also: potency is read from the fitted curve at half-maximal effect. In short, it runs like this:
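VDR-bla cell line, quantitative HTS format; 16 h compound incubation (37C, 5% CO2); ATP-based CellTiter-Glo luminescence measured in the reporter assay wells.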

For assay [10], the target named is Vitamin D3 receptor (Homo sapiens) (UniProt P11473). Kind of assay: qHTS assay to identify small molecule antagonists of the vitamin D receptor (VDR) signaling pathway (AID 743223; active = well fitted inhibition curve with a large enough effect in the signal ratio in the repeat runs, not every such curve was filed as active; the % refers to the signal ratio). In short, it runs like this: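 Antagonist mode: compound added to VDR-bla cells alongside agonist 1alpha,25-dihydroxyvitamin D3 (3 nM final), incubation 16 h at 37C. Read-out is LiveBLAzer FRET fluorescence, 2 h at room temperature.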

Chain of Vitamin D3 receptor (Homo sapiens) (P11473 whole entry, looked up): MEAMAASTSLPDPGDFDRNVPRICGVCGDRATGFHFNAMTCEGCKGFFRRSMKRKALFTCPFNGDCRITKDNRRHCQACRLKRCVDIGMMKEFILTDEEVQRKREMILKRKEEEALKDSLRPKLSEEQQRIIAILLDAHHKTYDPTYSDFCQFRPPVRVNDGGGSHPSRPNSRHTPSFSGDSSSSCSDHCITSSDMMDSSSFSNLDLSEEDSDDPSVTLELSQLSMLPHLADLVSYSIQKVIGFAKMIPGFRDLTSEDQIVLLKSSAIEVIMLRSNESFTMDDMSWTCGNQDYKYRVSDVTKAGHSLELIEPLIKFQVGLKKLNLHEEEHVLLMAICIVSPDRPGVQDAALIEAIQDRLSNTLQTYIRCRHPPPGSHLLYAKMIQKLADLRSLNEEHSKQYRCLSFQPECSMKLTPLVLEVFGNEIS
Chain of Peroxisome proliferator-activated receptor delta (Homo sapiens) (Q03181 whole entry, looked up): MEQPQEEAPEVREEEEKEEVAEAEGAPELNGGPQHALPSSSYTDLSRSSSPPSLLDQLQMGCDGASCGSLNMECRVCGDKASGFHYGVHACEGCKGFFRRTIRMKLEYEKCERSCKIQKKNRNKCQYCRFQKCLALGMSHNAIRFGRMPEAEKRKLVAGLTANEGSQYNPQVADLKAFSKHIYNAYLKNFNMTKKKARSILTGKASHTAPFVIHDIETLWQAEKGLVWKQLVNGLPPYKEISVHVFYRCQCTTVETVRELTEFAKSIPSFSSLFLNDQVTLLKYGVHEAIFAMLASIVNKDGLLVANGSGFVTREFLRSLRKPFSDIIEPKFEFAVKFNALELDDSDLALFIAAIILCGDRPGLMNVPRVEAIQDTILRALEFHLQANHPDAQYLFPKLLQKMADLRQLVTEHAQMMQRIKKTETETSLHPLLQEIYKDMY
Chain of Bile acid receptor (Homo sapiens) (Q96RI1 whole entry, looked up): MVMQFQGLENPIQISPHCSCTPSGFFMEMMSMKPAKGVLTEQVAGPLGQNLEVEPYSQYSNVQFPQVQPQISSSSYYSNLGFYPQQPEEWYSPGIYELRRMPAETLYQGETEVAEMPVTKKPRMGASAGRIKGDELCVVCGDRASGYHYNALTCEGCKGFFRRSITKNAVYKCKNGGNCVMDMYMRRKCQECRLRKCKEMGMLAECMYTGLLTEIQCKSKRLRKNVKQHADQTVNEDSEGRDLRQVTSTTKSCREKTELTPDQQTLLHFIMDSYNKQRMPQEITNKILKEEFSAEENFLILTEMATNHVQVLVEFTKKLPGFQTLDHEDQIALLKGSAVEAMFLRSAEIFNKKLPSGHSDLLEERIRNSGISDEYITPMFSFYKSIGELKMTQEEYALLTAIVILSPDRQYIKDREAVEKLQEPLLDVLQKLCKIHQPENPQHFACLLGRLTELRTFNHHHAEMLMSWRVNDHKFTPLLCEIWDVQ

Take `Nc1cccnc1`: the Potency entry in assay [1], in assay [2], in assay [3], in [4], in assay [5] and in assay [7] was “inactive” in each case. Besides, in [9], the Potency result was “inactive”. Moreover, the call in assay [6] and in [8] was inactive.

In the case of `CC(C)C(=O)OCC(C)(C)C(OC(=O)C(C)C)C(C)C` (configuration not stated), the Potency entry in [1], in assay [2], in [3], in [5], in assay [7] and in assay [9] was “inactive” in each case. Moreover, the outcome in assay [8] and in assay [10] was inactive.

For `Brc1ccc(Oc2cc(Br)c(Br)cc2Br)c(Br)c1`, the Potency entry in [1], in [2], in assay [3], in assay [5], in assay [7] and in assay [9] was “inactive” in each case. Also, the molecule was classed as inactive in assay [8] and in [10].

For the molecule `COP(=S)(OC)Oc1ccc([N+](=O)[O-])cc1`, the Potency result in assay [1], in assay [2], in [3], in assay [4], in assay [7] and in assay [9] was “inactive” each time. Further, in assay [8], the molecule was classed as inactive.

Consider `Oc1ccc(-c2ccccc2)cc1`, for which the Potency entry in [1], in assay [2], in [3], in [4], in [5] and in [7] was “inactive” in each case. In assay [9], the Potency result is “inactive”. Also, the molecule was called inactive in [8] and in [10].

On to `CC(C)=CC1C(C(=O)OCc2coc(Cc3ccccc3)c2)C1(C)C` (configuration not stated), for which the Potency result in assay [1], in assay [2], in [3], in [4], in [5] and in assay [7] was “inactive” each time. In addition, the Potency entry in assay [9] is “inactive”. For the same molecule, the call in assay [8] and in [10] was inactive.

Consider `CC(O)CCO` (configuration not stated), for which the Potency entry in assay [1], in [2], in assay [3], in assay [5], in [7] and in [9] was “inactive” throughout. The molecule was classed as inactive in assay [8] and in assay [10].

As to `CCN(CC)N=O`, the Potency entry in assay [1], in [2], in assay [3], in assay [4], in assay [5] and in assay [7] was “inactive” in each case. Moreover, the Potency result in assay [9] was “inactive”. The outcome in [6], in assay [8] and in assay [10] was inactive.

In the case of `C#CCOS(=O)OC1CCCCC1Oc1ccc(C(C)(C)C)cc1` (configuration not stated), the Potency entry in assay [1], in assay [2], in assay [3], in assay [4], in assay [5] and in assay [7] was “inactive” each time. Moreover, the outcome in assay [6] was inactive. Besides, in [9], the Potency was 6.92 µM (active).

Take `CCCCC(CC)COC(=O)c1ccc(C(=O)OCC(CC)CCCC)c(C(=O)OCC(CC)CCCC)c1` (configuration not stated): the Potency entry in assay [1], in assay [2], in assay [3], in assay [5], in assay [7] and in assay [9] was “inactive” in each case. For the same molecule, the outcome in assay [8] and in assay [10] was inactive.

On to `CCCCCCCCCCCOC(=O)c1ccccc1C(=O)OCCCCCCCCCCC`, for which the Potency entry in assay [1], in [2], in assay [3], in [5], in assay [7] and in assay [9] was “inactive” throughout. Also, the molecule was classed as inactive in assay [8] and in assay [10].

On to `ClC1C(Cl)C(Cl)C(Cl)C(Cl)C1Cl` (configuration not stated), for which the Potency entry in assay [1], in assay [2], in [3], in [4], in assay [5] and in assay [7] was “inactive” in each case. The Potency entry in assay [9] is “inactive”.

As to `c1nc[nH]n1`, the Potency entry in assay [1], in [2], in [3], in assay [4], in assay [5] and in assay [7] was “inactive” in each case. Besides, in assay [9], the Potency result was “inactive”. For the same molecule, the molecule was classed as inactive in assay [8] and in [10].

Consider `CCN(N=O)C(N)=O`, for which the Potency result in assay [1], in [2], in assay [3], in [4], in assay [5] and in assay [7] was “inactive” each time. Moreover, in assay [9], the Potency entry is “inactive”. Also, the outcome in assay [6], in assay [8] and in assay [10] was inactive.

Take `O=C(Nc1ccc(Br)cc1)c1cc(Br)cc(Br)c1O`: the Potency entry in assay [1] is “inactive”. The Potency was 1.55 µM (active) in assay [2]; 6.89 µM (active) in assay [3]; 3.45 µM (active) and 1.55 µM (active) and 7.5 µM (active) in assay [5]; 9.74 µM (active) and 2.45 µM (active) and 13.3 µM (active) in [7]; 1.73 µM (active) and 2.19 µM (active) and 8.41 µM (active) in assay [9]. Further, the outcome in [8] and in assay [10] was inactive.

Consider `Cc1cc(Cl)ccc1OCCCC(=O)O`, for which the Potency result in [1], in [2], in [3], in assay [4], in [5] and in [7] was “inactive” in each case. The Potency entry in assay [9] is “inactive”. Moreover, the outcome in assay [8] and in assay [10] was inactive.

Regarding `CC(C)(c1cc(Cl)c(O)c(Cl)c1)c1cc(Cl)c(O)c(Cl)c1`, the Potency entry in [1], in assay [2], in [3], in assay [5], in [7] and in assay [9] was “inactive” in each case. Moreover, the molecule was called inactive in assay [8] and in assay [10].

As for `c1ccc(NNc2ccccc2)cc1`, the Potency result in [1], in assay [2], in assay [3], in [4], in [5] and in [7] was “inactive” in each case. In assay [9], the Potency result is “inactive”. Besides, the call in assay [8] and in assay [10] was inactive.

`CC(C)(OOC(C)(C)c1ccccc1)c1ccccc1`: the Potency result in assay [1], in [2], in assay [3], in assay [4] and in assay [7] was “inactive” throughout. The result in [8] and in [10] was inactive.

Turning to `COP(=O)(OC)OC`, the Potency result in assay [1], in assay [2], in assay [3], in [4], in assay [5] and in [7] was “inactive” throughout. For the same molecule, in [9], the Potency entry was “inactive”. Moreover, the call in [8] and in assay [10] was inactive.

As to `OCC(O)CO`, the Potency entry in assay [1], in assay [2], in assay [3], in assay [4], in assay [5] and in [7] was “inactive” in each case. Besides, the Potency result in assay [9] was “inactive”. Moreover, the molecule was called inactive in assay [8] and in assay [10].

`CCCCN(CC)c1c([N+](=O)[O-])cc(C(F)(F)F)cc1[N+](=O)[O-]`: the Potency result in assay [1], in [2], in assay [3], in assay [5], in [7] and in [9] was “inactive” each time. The call in assay [8] and in assay [10] was inactive.

Consider `CNC(=O)N(C)c1nnc(C(C)(C)C)s1`, for which the Potency result in assay [1], in [2], in assay [3], in assay [5], in assay [7] and in assay [9] was “inactive” in each case. Besides, the result in assay [8] and in assay [10] was inactive.

On to `O=P(O)(O)CCCl`, for which the Potency entry in assay [1], in assay [2], in assay [3], in assay [4], in assay [5] and in assay [7] was “inactive” each time. The Potency entry in assay [9] is “inactive”. Besides, the call in [8] and in [10] was inactive.
